According to PubChem BioAssay AID602188 (Broad Institute, 2012):
Potency and affinity values are given separately. Results filed as inconclusive are left out. Entries that show only a call come without a potency. Activity calls are given as the source filed them.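 Rule for the calls: active = compounds whose fitted curve lowers viable cell signal, with half-maximal concentration at most twice the top tested dose; inconclusive = flat curve showing 30 to 70% toxicity, or poor fit; inactive = the rest.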

Assay: NIH-3T3 fibroblast cytotoxicity, dose response, cytotoxicity control for antifungal single agent project, cell-based, Alamar Blue, dry powder (AID 602188)

SMILES | outcome
O=C(Nc1nc(-c2ccc3c(c2)CCCC3)cs1)c1ccccc1 | inactive
NC(=O)c1cccc(C(=O)Nc2nc(-c3ccc4c(c3)CCCC4)cs2)c1 | inactive
O=C(Nc1nc(-c2ccccc2)cs1)c1ccc(Br)s1 | inactive
CCOC(=O)N1C(=O)C2(CCCCC2)N(c2ccc(C)cc2)C1=S | inactive
